Measurements: PubChem BioAssay AID504332 (National Center for Advancing Translational Sciences (NCATS), 2011)
Screen size: about 350,000 compounds; about 31,000 (8.9%) were called active. About 15% were inconclusive and are not listed. The call rests on the fitted dose curve; in most records, active means well fitted inhibition curve with a large enough effect; inconclusive means small, poorly fitted or top-dose-only effect; inactive means no such curve, though single readings can be large or run the other way. Shown is part of a subset that was picked to be rich in actives. Entries that show only a call come without a potency.

Biological target: Histone-lysine N-methyltransferase EHMT2 (Homo sapiens) (UniProt Q96KQ7)
Sequence (Q96KQ7 913-1193 limits assumed): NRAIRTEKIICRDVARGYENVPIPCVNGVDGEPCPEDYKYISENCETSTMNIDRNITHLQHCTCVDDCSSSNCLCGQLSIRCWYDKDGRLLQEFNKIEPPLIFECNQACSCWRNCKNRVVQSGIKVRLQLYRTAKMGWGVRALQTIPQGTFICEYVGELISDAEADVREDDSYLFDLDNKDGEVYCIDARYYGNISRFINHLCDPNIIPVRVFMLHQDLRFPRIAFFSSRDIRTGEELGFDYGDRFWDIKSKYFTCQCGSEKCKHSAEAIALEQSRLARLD
Experiment: qHTS Assay for Inhibitors of Histone Lysine Methyltransferase G9a; further: nearly all actives have a fitted effect of over 75% in size
Details: G9a H3K9 monomethylation, AlphaScreen, 2 h; series mostly up to 59 µM
Method in brief: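 Using a bead-based AlphaScreen, monomethylated H3K9 product from 2 h room-temperature reactions (G9a 20 nM, peptide 500 nM, SAM 20 uM) was detected with 0.5 ug/mL rabbit anti-H3K9me1 antibody.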
Potency means the concentration at half of the fitted maximal effect.

Compound | Potency | activity, negative = inhibition
COc1ccc(CNC(=O)c2cc3cccc(OC)c3oc2=O)cc1 | inactive | 
O=C(c1cccnc1)N(c1cc2sc(=O)oc2c2ccccc12)S(=O)(=O)c1ccccc1 | 1.12 µM (active) | 
Clc1ccc(C[n+]2cc(-c3ccccc3)n3c2CCC3)cc1 | inactive | 
Cc1cccc(C(=O)NCc2nnc(SC(C)C(=O)Nc3nnc(C)s3)n2C)c1 (stereo not given) | inactive | 
O=C(Nc1ccccc1N1CCOCC1)c1ccc(OCc2cscn2)cc1 | inactive | 
Cc1ccnc(NS(=O)(=O)c2ccc(NC(=O)c3ccc(S(=O)(=O)N(C)C)cc3)cc2)n1 |  | 13.2% [at 102 µM] (inactive)
O=C(COC(=O)c1ccccc1)c1ccc2c(c1)OCCO2 | inactive | 
CCOC(=O)C1CCN(C(=O)COC(=O)C2CCN(S(=O)(=O)c3ccc4c(c3)OCCO4)CC2)CC1 | inactive | 
CCOCC(=O)Nc1ncc(S(=O)(=O)c2ccc([N+](=O)[O-])cc2)s1 | 35.5 µM (active) | 
Cc1ccccc1CNC(=O)CCc1cn(Cc2ccccc2C)c2ccccc12 | inactive | 
CCc1ccccc1OCC(=O)Nc1ccc2c(c1)OCCO2 |  | -6.66% [at 102 µM] (inactive)
COc1cc2ccccc2cc1C(=O)Nc1ccncc1 |  | 1.4% [at 102 µM] (inactive)
COc1ccc(CCNc2nc3c(-c4cccc(F)c4)nnn3c3ccccc23)cc1OC | inactive | 
COc1ccc(C)cc1NC(=O)CSc1ccc(Cl)cc1 | inactive | 
O=[N+]([O-])c1ccc(N/N=C2/CCCCC2c2ccccn2)c([N+](=O)[O-])c1 (stereo not given) | 10 µM (active) | 
CCc1ccc(NC(=O)N2CCN(c3ccccc3)CC2)cc1 | inactive | 
O=C(COC(=O)c1ccc(Oc2ccccc2)cc1)Nc1nnc(-c2ccccc2)o1 |  | 17.6% [at 12.7 µM] (inactive)
COc1ccc(CN2CCc3nc(Nc4ccccc4)ncc3C2)c(OC)c1OC | inactive | 
O=C(c1ccc(Cl)s1)N(Cc1nnc(-c2ccccc2Cl)o1)C1CC1 |  | 9.15% [at 12.7 µM] (inactive)
O=C(Nc1ccc(C(=O)NCc2ccccc2Cl)cc1)C1=CSCCO1 | inactive | 
CCOc1cccc(-c2nn3c(-c4ccccn4)nnc3s2)c1 | inactive | 
CC(C)(C)c1cc(CN2CCN(CCC#N)CC2)cc(C(C)(C)C)c1O | 17.8 µM (active) | 
Cc1cc(OCC(=O)Nc2ncn[nH]2)c(C)c(C)c1Br | inactive | 
CSCCC(NC(=O)c1ccccc1)C(=O)N1CCCCCCC1 (stereo not given) |  | 35.6% [at 12.7 µM] (inactive)

Compound | Potency | activity, negative = inhibition
Cc1ccc(CN(CC(=O)NCC2CCCO2)S(=O)(=O)c2ccc(C)cc2)cc1 (stereo not given) | inactive | 
Cc1cc(OCCN2CCCC2)ccc1C(C)C | 8.91 µM (active) | 
Cc1cccc(CC(=O)Nc2cccc(-c3cn4cccnc4n3)c2)c1 | inactive | 
CCCCCCn1nnc2sc(-c3ccccc3)cc2c1=O | inactive | 
COc1ccccc1NC(=O)C1CCCN1S(=O)(=O)c1ccc(Cl)cc1 (stereo not given) | inactive | 
Fc1cccc(Cl)c1CSc1ccc(-c2ccco2)nn1 | 31.6 µM (active) | 
Cc1nnc(NCCO)c2ccccc12 | inactive | 
O=C(Cn1cnc2ccccc2c1=O)Nc1cccc(S(=O)(=O)N2CCCCC2)c1 | inactive | 
COc1ccc(NC(=O)N2CCCC(C(=O)Nc3ccccc3OC)C2)cc1 (stereo not given) | inactive | 
CC(C)c1nnc(NC(=O)COC(=O)/C=C/c2ccc([N+](=O)[O-])cc2)s1 | inactive | 
Cc1cc(=O)[nH]c(SCC(=O)Nc2ccc(Br)cc2)n1 |  | 10.1% [at 12.7 µM] (inactive)
COc1ccc(N2CCN(c3ccc([N+](=O)[O-])cc3Cl)CC2)cc1 | 7.94 µM (active) | 
CCOC(=O)N1CCc2c(sc(NCc3cccc(F)c3)c2C(=O)Nc2ccccc2OCC)C1 | 1.41 µM (active) | 
C[C@@]12C(=O)N(c3cccc(Br)c3)C(=O)N1[C@H](c1ccc(Cl)cc1)[C@@H]1C(=O)N(C3CCCCC3)C(=O)[C@@H]12 | inactive | 
CCOc1ccc(S(=O)(=O)N2CCCC(C(=O)N3CCC(C(N)=O)CC3)C2)cc1Cl (stereo not given) | inactive | 
CCN(Cc1ccccc1)C(=O)Cc1ccc(OC)c(S(=O)(=O)N2CCOCC2)c1 | inactive | 
Cc1nnc(SCC(=O)N2CCc3ccccc32)n1-c1ccccc1 | inactive | 
O=C(CCSCc1ccccc1F)N1CCN(c2ccc(Cl)cc2)CC1 | inactive | 
COc1cccc(/C=N/Nc2ccc(Cl)nn2)c1 | inactive | 
COc1cccc(NC(=O)CN2CCN(CC(=O)Nc3ccccc3Cl)CC2)c1 | 35.5 µM (active) | 
COc1ccc(-c2cn3nc(N4CCCC(C(=O)NCCCOC(C)C)C4)sc3n2)cc1 (stereo not given) | inactive | 
CCCn1c(N)c(C(=O)CSc2nnc3n2CCCCC3)c(=O)[nH]c1=O | inactive | 
Cc1cc(C)c2nc(-c3ccco3)cc(C(=O)O)c2c1 | 10 µM (active) | 
Cc1ccccc1C(OCCN(C)C)C1CCCCC1 (stereo not given) | 3.16 µM (active) | 

Compound | Potency | activity, negative = inhibition
c1cnc(Nc2nc(-c3ccc4ccccc4c3)cs2)nc1 |  | 27.1% [at 12.7 µM] (inactive)
COc1ccc(S(=O)(=O)NC(C)C(=O)N2CCCCCC2)cc1 (stereo not given) |  | 14.2% [at 102 µM] (inactive)
CN(C)c1ccc(-c2nnc(-c3cccnc3)o2)cc1 | inactive | 
C=CCn1c2ccccc2c2nnc(SC(CC)C(=O)Nc3nc(C)c(C(=O)OCC)s3)nc21 (stereo not given) | inactive | 
COc1ccc(S(=O)(=O)Nc2c(C)n(C)n(-c3ccccc3)c2=O)cc1 | inactive | 
Cc1ccc(OCC(=O)NCCCNC(=O)c2ccco2)cc1C | inactive | 
Cc1ccc(OCCSc2nc3ccc(NC(=O)COc4ccc(C)cc4)cc3s2)cc1 | inactive | 
Cc1sc(NC(=O)c2ccc3ncsc3c2)c(C(N)=O)c1C |  | -49.7% [at 102 µM] (inactive)
Cc1[nH]c2ccccc2c1/C=C(/C#N)C(=O)NC(C)C | inactive | 
O=C(COC(=O)c1cc2c(s1)CCCC2)NCc1ccccc1Cl |  | 7.22% [at 102 µM] (inactive)
Cn1c(C(=O)Nc2cccc(C(F)(F)F)c2)cc2c(=O)n3ccccc3nc21 | inactive | 
NC(=O)c1cc(S(=O)(=O)NCCCc2ccco2)cs1 | inactive | 
O=C(Nc1nc2ccc(F)cc2s1)c1nc(SCc2ccccc2F)ncc1Cl | inactive | 
O=C(c1ccncc1)N1CCN(S(=O)(=O)c2cccc([N+](=O)[O-])c2)CC1 | inactive | 
CCOc1ccc(C(=O)Nc2cc(OC)ccc2OC)cc1 |  | 20% [at 102 µM] (inactive)
Cc1cccc(C)c1Nc1c(-c2ccccc2O)nc2ncccn12 |  | -7.84% [at 12.7 µM] (inactive)
O=C(NNC(=O)c1ccc(Cl)cc1Cl)c1cccs1 |  | 1.93% [at 102 µM] (inactive)
CCc1ccc(/C=C2\SC(N3CCOCC3)=NC2=O)cc1 | 50.1 µM (active) | 
Oc1ccc(N2CCN(C(=S)NCc3ccccc3)CC2)cc1 | 10 µM (active) | 
CCOc1ccc(NC(=O)Cn2cc(C(=O)c3ccc(C)cc3)c(=O)c3cc4c(cc32)OCCO4)cc1 | inactive | 
COc1cc(C(=S)NCc2ccccc2)cc(Br)c1O | 2.51 µM (active) | 
Cc1nn(CC(=O)O)c(=O)c2cc3cc(F)ccc3n12 | inactive | 
NC(=O)c1ccc(CN2CCC(Cc3ccccc3)CC2)cc1 | inactive | 
O=C(c1ccc2c(c1)N(Cc1ccccc1)C(=O)c1ccccc1S2(=O)=O)N1CCCC1 | inactive | 

Compound | Potency | activity, negative = inhibition
CCn1cc(CCC(=O)NCc2ccc(F)cc2)c2ccccc21 | inactive | 
C[C@H](NC(=O)OC(C)(C)C)c1nnc(SCC(N)=O)o1 | inactive | 
Cc1ccc(C(=O)Nc2sc(Cc3ccc4c(c3)OCO4)c(C)c2C(N)=O)cc1 | 50.1 µM (active) | 
O=C(Nc1cc(C(F)(F)F)ccc1Cl)c1ccc2c(c1)CCN2S(=O)(=O)c1ccccc1 | inactive | 
COC(=O)c1cc(NC(=O)c2cnc(SC)nc2-c2ccccc2)cc(C(=O)OC)c1 | inactive | 
Cc1ccc(Cn2c(=O)n(CCCC(=O)NCc3ccccc3Cl)c(=O)c3ccccc32)cc1 | inactive | 
COc1ccc(C)cc1-n1c(-c2ccc(C)cc2)cc2c1CC(C)(C)CC2=O | inactive | 
CCCNC(=O)CCn1cc(-c2ccc(OC)cc2)nc1CCN |  | -5.65% [at 2.33 µM] (inactive)
O=C(CCc1nnc(Cc2ccc3c(c2)OCO3)o1)NCCc1ccccc1Cl |  | 27.8% [at 0.501 µM] (inactive)
Cc1cc(OC(C)C(=O)Nc2sc3c(c2C(N)=O)CCCC3)ccc1Cl (stereo not given) | inactive | 
COc1ccc(C)cc1-n1nnnc1SCc1nc2ccccc2c(=O)[nH]1 | inactive | 
O=C(CNC(=O)COc1ccccc1)NCCc1ccccn1 | inactive | 
CC(C)Oc1ccc(Cc2n[nH]c(=S)n2Cc2ccccc2)cc1Cl | 8.91 µM (active) | 
Cc1nc(C)c(C(=O)Nc2cccc(C)c2C)o1 | 44.7 µM (active) | 
Cc1ccc(NCc2n[nH]c(=S)n2-c2ccccc2)cc1Cl | 22.4 µM (active) | 
COC(=O)c1ccc(NCC(=O)c2ccccc2)cc1 | 50.1 µM (active) | 
COc1cccc(Cn2c(CNS(=O)(=O)c3ccc(Cl)s3)nc3cccnc32)c1 | inactive | 
Cc1nn(-c2ccccc2)c(C)c1NC(=O)COC(=O)c1cc(Cl)ccc1O | inactive | 
Cc1cc2[nH]ncc2cc1NC(=S)NC(=O)c1ccccc1 | inactive | 
Fc1cc(F)c2nc(Nc3nc4c(F)cccc4s3)sc2c1 | inactive | 
Cc1ccc2nc(COc3cccc(NC(=O)Nc4ccc(C)c(Cl)c4)c3)cc(=O)n2c1 | inactive | 
O=C(CCn1ccc2cc(S(=O)(=O)N3CCCC3)ccc21)NCc1cccc(Cl)c1 | inactive | 
CC(CC(=O)Nc1cc(C(F)(F)F)ccc1Cl)c1ccccc1 (stereo not given) | inactive | 
